Screens as filed in PubChem BioAssay.
An excerpt weighted towards active compounds, which were near 8.3% of everything screened.
Giardia FBPA inh – blocks Giardia fructose-bisphosphate aldolase activity; A8B2U2; purified Giardia FBPA; 0.71% of 290,000 active; Potency, µM (top dose mostly 59.6 µM), inactives show at the top dose activity, negative = inhibition, hits mostly inhibitors; note: potency is the fitted concentration of half-maximal effect; nearly all actives have a fitted effect of over 55% in size
Target sequence (A8B2U2 whole entry, looked up): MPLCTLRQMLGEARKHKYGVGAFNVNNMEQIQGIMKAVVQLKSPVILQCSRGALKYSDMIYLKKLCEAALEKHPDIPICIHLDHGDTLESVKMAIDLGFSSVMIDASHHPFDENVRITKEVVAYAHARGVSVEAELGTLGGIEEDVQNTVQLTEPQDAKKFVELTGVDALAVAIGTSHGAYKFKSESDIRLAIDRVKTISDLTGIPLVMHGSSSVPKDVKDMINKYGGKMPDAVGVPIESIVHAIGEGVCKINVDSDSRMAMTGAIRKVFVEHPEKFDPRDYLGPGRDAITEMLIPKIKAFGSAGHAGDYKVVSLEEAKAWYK
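40 nM FBPA preincubated 10 min at RT with compound (up to 57.5 uM final), then substrate plus GAPDH/TPI/NAD/arsenate coupling and diaphorase/resazurin added. Fluorescence read after 20 min at RT, 525/598 nm.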
LASV entry inh – Lassa virus entry inhibition | 1.2% of 300,000 active | Lassa virus pseudotype entry inhibition, cell reporter | Potency, µM (top dose mostly 37.9 µM), without a hit: at the highest dose activity change, negative = inhibition, actives largely listed as inhibitors; calls by dose curve; tested in HEK293 cells; note: potency is the fitted concentration of half-maximal effect; nearly all actives have a fitted effect of over 50% in size
Marburg entry inh – Marburg virus entry inhibition | Marburg virus pseudotyped entry inhibition, cell reporter | Potency, µM (top dose mostly 37.8 µM), without a hit: at the top dose activity change, negative = inhibition, hits mostly inhibitors | AID 540276 | 1.8% of 300,000 active; calls by dose curve; tested in HEK293 cells; note: potency is the fitted concentration of half-maximal effect
FMDV antiviral – antivirals against foot and mouth disease virus. FMDV antiviral cell-based qHTS. AID 1159524. 1.2% of 410,000 active. Potency, µM (doses to about 57.9 µM), for the others: at the top dose activity change, negative = inhibition, usual class: inhibitors; calls by dose curve; tested in HEK293T cells; note: read-out not given here; potency is the fitted concentration of half-maximal effect; nearly all actives have a fitted effect of over 45% in size
HCMV inh – human cytomegalovirus inhibition; activity change, negative = inhibition, % at 57.5 µM; HFF cells, HCMV-luciferase reporter, 72 h; stronger effect = lower value; AID 1259415; 4.5% of 410,000 active; in the data active = activity change below about -60%; inconclusive = no clear call, values can overlap the other calls; inactive = above about -39%
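Screen run at 2 compound doses on HFFs infected with reporter HCMV, MOI 1 PFU/cell. Luciferase activity from cell lysates at 72 h post infection gave inhibition relative to buffer-only and Salinomycin wells.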
HCV inhibitor – blocks hepatitis C virus; 3.4% of 340,000 active; Huh7.5.1 HCVcc-Cre infection, luciferase reporter, 44 h; Potency, µM (titrated, usually from 41.8 µM), inactives show at the highest dose activity change, negative = inhibition, usual class: inhibitors; note: potency is the fitted concentration of half-maximal effect
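Infectious HCVcc-Cre (~0.5 moi) was added to cells just after compound, with cells seeded 4 h earlier at 1,000 per well. Luciferase activity after 44 h culture reported infection; substrate was incubated 15 min at room temperature before reading.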
Numbers without * were called inactive; ? = inconclusive; . = no result given; [ ] = dose if it differs, or a comment. Unless noted, calls come from the whole dose curve; as a rule, active = well fitted curve in the direction sought with a large enough effect; inconclusive = small, poorly fitted or top-dose-only effect, or another doubt; inactive = no such curve, though single readings can be large; an effect the other way counts as inactive or inconclusive. % is set by controls: 0 for no effect and ±100 for the full control effect.

SMILES | Giardia FBPA inh | LASV entry inh | Marburg entry inh | FMDV antiviral | HCMV inh | HCV inhibitor
C[C@H]1O[C@@H](n2cc(F)c(=O)[nH]c2=O)[C@H](O)[C@H]1O | . | -29% | 4% | . | . | .
CCn1cc(CN(C)C(=O)CSc2nc(-c3ccco3)cc(C(F)(F)F)n2)c(C)n1 | . | -24% | ? | 20µM* | -23 | ?
O=C(NCCc1nc2ccccc2[nH]1)c1cccc(Br)c1 | 7% | 2% | 1%[46.1 µM] | -24% | -70* | ?
CC1=CC2C(C)(C)CC(=O)C[C@]2(C)CC1COc1ccc2c(c1)CC(=O)C=C2 (some centres undefined) | -5% | . | . | 0% | . | .
CCC(=O)N1CCN(c2ccccc2NC(=O)COc2cc(C)ccc2C(C)C)CC1 | 0% | ? | ? | . | 62 | 10µM*
O=C(CSc1nc2ccccc2nc1N1CCCC1)Nc1ccc(F)cc1 | -1% | . | . | 10% | -65* | ?
Cc1ccc2c(CC(=O)Nc3c(C(=O)c4ccc(F)cc4)oc4ccccc34)coc2c1C | . | 14%[46.1 µM] | 21%[46.1 µM] | -6% | -31 | .
C[C@H](NC(=O)OC(C)(C)C)C(=O)N/N=C/C1=Cc2ccccc2OC1 | 1% | . | . | -3% | -78* | -17%
Cc1cccc(N2CCN(C(=O)C(C)n3nc(C)n4c(cc5occc54)c3=O)CC2)c1C (centres undefined) | 1% | 3%[46.1 µM] | ? | ? | 7 | 10µM*
Cc1cc(C)c(NS(=O)(=O)c2ccccc2)c(C)c1NS(=O)(=O)c1ccccc1 | . | ? | ? | -2% | -72* | ?
O=C(Nc1ccc(Nc2cccnc2)cc1)c1c[nH]c2ccccc12 | . | . | . | . | -27 | .
Cc1ccc2oc(-c3ccc(NC(=O)c4ccc5c(c4)OCO5)cc3)nc2c1 | 5% | 7% | 2% | 22% | -37 | ?
COCCNC(=O)C(=O)NCC(c1ccc2c(c1)OCO2)N1CCOCC1 (centres undefined) | . | 8%[46.1 µM] | . | 3% | 19 | .
Cc1c2cnn(CC(=O)NCCc3ccccc3)c(=O)c2c(C)n1Cc1ccccc1Cl | . | 0%[46.1 µM] | ? | -1% | 6 | .
O=C(NC1CC2CCCC(C1)N2S(=O)(=O)c1ccccc1)c1ccccc1 (centres undefined) | 3% | -27% | ? | ? | 23 | -18%
COc1ccc(-c2noc(CSc3nnc(Cc4ccccc4)n3-c3ccccc3)n2)cc1OC | . | 6.3µM* | -22%[46.1 µM] | -9% | -21 | .
CCCn1c(C)nc2c(Nc3ccccc3)nc(C)nc21 | 2% | . | . | . | . | .
Cc1noc(C)c1-c1ccc2ncnc(NCc3ccccc3Cl)c2c1 | 0% | . | . | . | . | .
CCN(Cc1ccccc1)C(c1ccncc1)c1nnnn1C(C)(C)C (centres undefined) | -1% | -47% | -19% | -23% | -25 | 13%
COc1ccc(S(=O)(=O)N2CCCCCC2)cc1N(C)S(=O)(=O)c1ccc(Cl)cc1 | -1% | -42% | ? | . | -60* | ?
COc1ccccc1N1CCN(CCCCCCOc2ccc(F)cc2)CC1 | 6% | ? | 18µM* | ? | ? | ?
Cc1noc(/C=C/c2cccs2)c1S(=O)(=O)N1CCC(C(=O)Nc2ccc(F)c(Cl)c2)CC1 | . | -21%[46.1 µM] | 14%[46.1 µM] | ? | -73* | .
N[C@H](C(=O)O)[C@@H]1CC(Cl)=NO1 | . | . | . | -17% | . | .
COC[C@@H]1CCCN1c1ccc2c(c1)O[C@@H](COCc1ccccc1)CN([C@@H](C)c1ccccc1)S2(=O)=O | . | . | . | 36% | -15 | .
CN(C)C(=O)NC1CCCCCCC1 | 0% | . | . | . | . | .
SMILES | Giardia FBPA inh | LASV entry inh | Marburg entry inh | FMDV antiviral | HCMV inh | HCV inhibitor
Cc1ccc(-c2nnn(CC(=O)N(CC(=O)NC3CCCC3)c3cccc(F)c3)n2)o1 | -8% | -5%[46.1 µM] | -7%[46.1 µM] | 11% | -85* | -13%
Cc1ccc(-c2nnc(Nc3ccc(O)cc3)c3ccccc23)cc1S(=O)(=O)N1CCN(C)CC1 | . | 2%[46.1 µM] | -12%[46.1 µM] | -12% | -66* | .
Cc1ccc(Cl)cc1N1CCN(C(=O)c2cc3c(=O)n(C)c4ccccc4c3n2C)CC1 | 2% | . | . | 8.9µM* | -79* | 20%
CCOc1ccc(NC(=O)c2cc3c(n(-c4ccc(OC)cc4)c2=O)CC(C)(C)CC3=O)cc1 | . | ? | ? | -7% | -1 | .
Fc1ccc(CSc2ncnc3scc(-c4ccccc4)c23)cc1 | 7% | -1% | ? | ? | 70 | -27%
C=CCn1c(SCC(=O)N2CCN(C(=O)c3ccco3)CC2)nc2sc(CC)cc2c1=O | 3% | -20% | -22% | -19% | -18 | ?
CCOc1ccc2[nH]c(=O)c(CN(Cc3cccs3)C(CC)c3nnnn3C(C)(C)CC)cc2c1 (centres undefined) | -18% | ? | ? | ? | ? | 10µM*
COc1ccc(C2CC(=O)c3sc(NC(C)=O)nc3C2)cc1 (centres undefined) | 10% | -7% | ? | -1% | -70* | 13%
CC1=CC(C)(C)N2C(=O)C3(NCCc4c3[nH]c3ccccc43)c3cc(C)cc1c32 (centres undefined) | -9% | . | . | -21% | ? | 7.9µM*
Cc1ccc(S(=O)(=O)N(C)c2ccc(C(=O)NCCc3ccccc3)cc2)cc1 | -1% | ? | ? | 3% | 57 | .
Cc1cccc(NC(=O)Cn2ncc3c4ccccc4n(Cc4ccccc4)c3c2=O)c1C | . | 1%[46.1 µM] | 10%[46.1 µM] | 5% | 9 | .
COc1ccc(-c2nc(CSCC(=O)N3CCN(c4ccccc4)CC3)c(C)o2)cc1 | . | -7%[46.1 µM] | 0%[46.1 µM] | 35µM* | -65* | .
O=C(NCCc1csc(-c2ccccc2)n1)c1ccco1 | -1% | . | . | -6% | -19 | -30%
S=C(Nc1ccccc1)Nc1cccc(Br)c1 | -9% | . | . | 35% | -33 | -5%
COc1cc(O)cc(O)c1C(=O)/C=C/c1ccccc1 | 2% | . | . | -22% | ? | ?
CCOc1ccccc1NC(=O)CSc1ccc2nc(-c3ccccc3)cn2n1 | . | -14%[46.1 µM] | . | -9% | 5 | .
CCc1ccccc1NC(=O)CSc1nncn2c1cc1oc(C)cc12 | . | 26%[46.1 µM] | . | -3% | -25 | .
CCOc1c(CNCCSc2nnnn2C)cccc1OC | . | 22%[46.1 µM] | -25%[46.1 µM] | -6% | 8 | .
COc1ccc(-n2c(=S)[nH]c3cc(C(=O)NCCCN4CCCC4=O)ccc3c2=O)cc1OC | ? | -12% | -13%[46.1 µM] | 13% | -99* | 15%
Cc1ccccc1-c1nnnn1C1CCS(=O)(=O)C1 (centres undefined) | 0% | . | . | -13% | -67* | 13%
